Measurements reported in PubChem BioAssay AID1159580 (chemical genetic matrix, 2015).
Several values for one entry are separate records, joined by “and”; a condition that tells them apart may be missing. Identical values can stand only once. About 2,000 (36%) of roughly 5,500 compounds were called active. Not shown: some 18% with an inconclusive outcome. No stated cut-off is given here; in the data, active means normalized growth mostly below about 0.91 (no sharp cut-off); inconclusive means no clear call, values can overlap the other calls; inactive means mostly above about 0.92. Some of the results follow.

Assay: chemical genetic growth profiling, strain panel (AID 1159580);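 further: tested at 20 µM; growth read once vehicle control cultures reached saturation at 30 °C; 1 = growth at the plate median or of vehicle wells; lower values mean less growth of the strain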
Conditions: S. cerevisiae deletion strains, growth OD
[1] = locus YAL040C, strain CLN3, active compounds read low
[2] = locus YCL061C, strain MRC1 (second series), active compounds read low
[3] = locus YDR150W, strain NUM1, active compounds read low
[4] = locus YDR363W, strain ESC2, active compounds read low
[5] = locus YER002W, strain NOP16, active compounds read low
[6] = locus YMR307W, strain GAS1, active compounds read low
[7] = locus YNL153C, strain GIM3, active compounds read low
[8] = locus YNL175C, strain NOP13, active compounds read low
[9] = locus YNL197C, strain WHI3, active compounds read low
[10] = locus YNL224C, strain SQS1, active compounds read low
[11] = locus YOR083W, strain WHI5 (second series), active compounds read low
[12] = locus YPL055C, strain LGE1, active compounds read low
[13] = locus YGR078C, strain PAC10, active compounds read low
[14] = locus YGR229C, strain SMI1, active compounds read low
[15] = locus YNL322C, strain KRE1, active compounds read low

Measured: normalized growth

CN(C(=O)Cc1ccc(Cl)c(Cl)c1)C(CN1CCCC1)c1cccc(OCC(=O)O)c1 (configuration not stated)
inactive: [1] 0.998 | [2] 0.995 | [3] 1 | [4] 0.961 | [5] 0.992 | [6] 0.989 | [7] 1.01 | [8] 0.995 | [9] 0.997 | [10] 0.99 | [11] 0.999 | [12] 1.01

CC(Cc1ccc(OCC(=O)O)cc1)NCC(O)c1cccc(Cl)c1 (configuration not stated)
active: [3] 0.182
inactive: [1] 0.97 | [5] 1.01 | [13] 1.01 | [14] 1.02 | locus YNL128W, strain TEP1, active compounds read low 1.02 | [8] 0.984 | [9] 0.979 | [10] 0.99 | [11] 0.977

C[C@H](Cc1ccc2c(c1)OC(C(=O)O)(C(=O)O)O2)NC[C@H](O)c1cccc(Cl)c1
inactive: [1] 1.02 | [2] 1.01 | [4] 0.998 | [5] 0.992 | [13] 1.01 | [14] 1.01 | [6] 1.02 | [7] 0.967 | [8] 1 | [9] 0.987 | [10] 1 | [15] 1 | [11] 0.985

CO[C@@H]1[C@@H](O[C@@H]2O[C@H](C)[C@@H](O[C@H]3C[C@@](C)(O)[C@H](O)[C@H](C)O3)[C@H](N(C)C)[C@H]2O)[C@@H](CC=O)C[C@@H](C)[C@@H](O[C@H]2CC[C@H](N(C)C)[C@@H](C)O2)/C=C/C=C/C[C@H](C)OC(=O)C[C@H]1O
inactive: locus YAL021C, strain ccr4, active compounds read low 1.02 | locus YAL026C, strain drs2, active compounds read low 1.01 | locus YAL030W, strain snc1, active compounds read low 0.997 | locus YBL061C, strain skt5, active compounds read low 1.02 | locus YBR009C, strain hhf1, active compounds read low 1.01 | locus YBR021W, strain FUR4, active compounds read low 1.03 | locus YBR023C, strain chs3, active compounds read low 1.01 | locus YBR171W, strain sec66, active compounds read low 1.02 | locus YBR229C, strain ROT2, active compounds read low 1.02 | locus YBR231C, strain swc5, active compounds read low 1.02 | locus YBR279W, strain paf1, active compounds read low 1.03 | locus YCL011C, strain gbp2, active compounds read low 1.01 | locus YCL016C, strain dcc1, active compounds read low 1.01 | locus YCL029C, strain bik1, active compounds read low 1 | locus YCL061C, strain MRC1, active compounds read low 1.01 | locus YCL069W, strain vba3, active compounds read low 1.01 | locus YCR088W, strain abp1, active compounds read low 1.02 | locus YDL005C, strain med2, active compounds read low 1.01 | locus YDL035C, strain GPR1, active compounds read low 1 | locus YDL040C, strain nat1, active compounds read low 1.02 | locus YDL074C, strain BRE1, active compounds read low 1.04 | locus YDL101C, strain DUN1, active compounds read low 1.01 | locus YDL185W, strain tfp1, active compounds read low 0.976 | locus YDL192W, strain arf1, active compounds read low 0.998 | locus YDR001C, strain nth1, active compounds read low 1.01 | locus YDR069C, strain doa4, active compounds read low 1 | locus YDR101C, strain arx1, active compounds read low 1.02 | locus YDR137W, strain rgp1, active compounds read low 1.02 | [3] 1.02 | locus YDR159W, strain sac3, active compounds read low 1.01 | locus YDR162C, strain NBP2, active compounds read low 1.01 | locus YDR195W, strain ref2 1 | locus YDR297W, strain sur2, active compounds read low 1.01 | locus YDR318W, strain mcm21, active compounds read low 0.996 | locus YDR334W, strain swr1, active compounds read low 1.03 | locus YDR335W, strain msn5, active compounds read low 1.01 | locus YDR388W, active compounds read low 1 | locus YDR392W, strain spt3, active compounds read low 1.02 | locus YDR502C, strain sam2, active compounds read low 0.989 | locus YEL003W, strain gim4, active compounds read low 1.01 | locus YEL037C, strain rad23, active compounds read low 1.01 | locus YEL061C, strain CIN8 (second series), active compounds read low 1.01 | locus YEL061C, strain CIN8, active compounds read low 1.01 | locus YER015W, strain faa2, active compounds read low 1 | locus YER016W, strain bim1, active compounds read low 1.01 | locus YER110C, active compounds read low 0.967 | locus YER111C, strain swi4, active compounds read low 1.01 | locus YER155C, strain BEM2 (second series), active compounds read low 1.02 | locus YER155C, strain BEM2, active compounds read low 1.01 | locus YER167W, strain BCK2, active compounds read low 1.02 | locus YFR010W, strain ubp6, active compounds read low 1.02 | locus YGL078C, strain dbp3, active compounds read low 0.982 | locus YGL086W, strain mad1, active compounds read low 0.994 | locus YGL167C, strain pmr1, active compounds read low 1.01 | locus YGL173C, strain kem1, active compounds read low 1.01 | locus YGL227W, strain vid30, active compounds read low 1.02 | locus YGL240W, strain doc1, active compounds read low 0.999 | locus YGL248W, strain PDE1, active compounds read low 1.02 | locus YGL253W, strain hxk2, active compounds read low 1.01 | [13] 1.01 | locus YGR135W, strain pre9, active compounds read low 0.955 | [14] 1.03 | locus YGR252W, strain gcn5, active compounds read low 0.95 | locus YHR013C, strain ard1, active compounds read low 1.03 | locus YHR027C, strain rpn1, active compounds read low 1.01 | locus YHR030C, strain SLT2, active compounds read low 1.02 and 0.972 | locus YHR079C, strain IRE1 (second series), active compounds read low 1 | locus YHR079C, strain IRE1, active compounds read low 0.961 | locus YHR094C, strain hxt1, active compounds read low 1 | locus YHR129C, strain ARP1, active compounds read low 1.02 | locus YHR142W, strain chs7, active compounds read low 1 | locus YHR200W, strain rpn10, active compounds read low 0.984 | locus YIL066C, strain RNR3, active compounds read low 1.03 | locus YIL073C, strain SPO22, active compounds read low 0.928 | locus YIL125W, strain kgd1, active compounds read low 0.997 | locus YIR030C, strain dcg1, active compounds read low 1 | locus YJL092W, strain hpr5, active compounds read low 1.01 | locus YJL095W, strain BCK1 (second series), active compounds read low 1.01 | locus YJL095W, strain BCK1, active compounds read low 1.01 and 0.969 | locus YJL115W, strain asf1, active compounds read low 1.02 | locus YJL129C, strain trk1, active compounds read low 1 | locus YJL134W, strain LCB3, active compounds read low 1.01 | locus YJL154C, strain vps35, active compounds read low 1.02 | locus YJL164C, strain tpk1, active compounds read low 1 | locus YJL166W, strain qcr8, active compounds read low 1.02 | locus YJL168C, strain set2, active compounds read low 0.979 | locus YJL187C, strain SWE1 (second series), active compounds read low 1.02 | locus YJL187C, strain SWE1, active compounds read low 1.01 | locus YJR043C, strain POL32, active compounds read low 1 | locus YJR066W, strain TOR1, active compounds read low 0.922 | locus YJR075W, strain HOC1, active compounds read low 0.991 | locus YKL009W, strain mrt4, active compounds read low 0.969 | locus YKL068W, active compounds read low 1.02 | locus YKL085W, strain MDH1 (second series), active compounds read low 1.01 | locus YKL085W, strain MDH1, active compounds read low 1.01 | locus YKL160W, strain elf1, active compounds read low 1.02 | locus YKR001C, strain vps1, active compounds read low 0.982 | locus YKR026C, strain gcn3, active compounds read low 1.02 | locus YKR091W, strain srl3, active compounds read low 1.01 | locus YLL001W, strain dnm1, active compounds read low 1.01 | locus YLL026W, active compounds read low 1.01 | locus YLL041C, strain sdh2, active compounds read low 1.01 | locus YLR027C, strain aat2, active compounds read low 1.01 | locus YLR039C, strain RIC1, active compounds read low 0.943 | locus YLR058C, strain SHM2, active compounds read low 1.02 | locus YLR102C, strain apc9, active compounds read low 0.997 | locus YLR113W, strain HOG1, active compounds read low 0.965 | locus YLR221C, strain rsa3, active compounds read low 1 | locus YLR258W, strain gsy2, active compounds read low 1.01 | locus YLR262C, strain YPT6 (second series), active compounds read low 1.02 | locus YLR262C, strain YPT6, active compounds read low 0.989 | locus YLR268W, strain sec22, active compounds read low 0.996 | locus YLR320W, strain mms22, active compounds read low 1.02 | locus YLR330W, strain CHS5, active compounds read low 1.01 | locus YLR342W, strain FKS1 (second series), active compounds read low 0.999 | locus YLR342W, strain FKS1, active compounds read low 1.02 | locus YLR357W, strain rsc2, active compounds read low 1.02 | locus YLR370C, strain arc18, active compounds read low 1.01 | locus YLR371W, strain rom2, active compounds read low 1 | locus YLR384C, strain iki3, active compounds read low 1.03 | locus YLR418C, strain cdc73, active compounds read low 0.967 | locus YML016C, strain PPZ1, active compounds read low 1.01 | locus YML032C, strain rad52, active compounds read low 0.955 | locus YML120C, strain ndi1, active compounds read low 1.01 | locus YML124C, strain tub3, active compounds read low 1 | locus YMR058W, strain fet3, active compounds read low 1.02 | locus YMR078C, strain ctf18, active compounds read low 0.993 | locus YMR125W, strain sto1, active compounds read low 1.01 | locus YMR129W, active compounds read low 1.02 | locus YMR205C, strain PFK2, active compounds read low 1.03 | locus YMR223W, strain ubp8, active compounds read low 0.975 | locus YMR231W, strain pep5, active compounds read low 1 | locus YMR263W, strain SAP30, active compounds read low 1.01 | [6] 0.959 | locus YNL067W, strain RPL9B, active compounds read low 1.01 | locus YNL071W, strain lat1, active compounds read low 1 | [7] 1.01 | locus YNL183C, strain NPR1, active compounds read low 0.921 | locus YNL209W, strain ssb2, active compounds read low 1.02 | locus YNL233W, strain BNI4, active compounds read low 1 | locus YNL248C, strain rpa49, active compounds read low 1.01 | locus YNL250W, strain rad50, active compounds read low 0.989 | locus YNL271C, strain bni1, active compounds read low 1 | locus YNL298W, strain CLA4, active compounds read low 0.997 | locus YNL307C, strain MCK1, active compounds read low 0.993 | locus YNL322C, strain KRE1 (second series), active compounds read low 1.01 | [15] 1.02 | locus YNR049C, strain mso1, active compounds read low 1.02 | locus YNR052C, strain pop2, active compounds read low 0.996 | locus YOL012C, strain htz1 0.441 | locus YOL147C, strain pex11, active compounds read low 0.991 | locus YOR001W, strain rrp6, active compounds read low 0.998 | locus YOR061W, strain CKA2, active compounds read low 1.01 | locus YOR069W, strain VPS5, active compounds read low 1.01 | locus YOR070C, strain gyp1, active compounds read low 1.01 | locus YOR080W, strain dia2, active compounds read low 1.01 | locus YOR083W, strain WHI5, active compounds read low 1.02 | locus YOR106W, strain vam3, active compounds read low 1.03 | locus YOR136W, strain idh2, active compounds read low 1 | locus YOR144C, strain elg1, active compounds read low 0.992 | locus YOR184W, strain ser1, active compounds read low 0.967 | locus YOR231W, strain MKK1, active compounds read low 0.973 | locus YOR265W, strain rbl2, active compounds read low 1.01 | locus YOR270C, strain vph1, active compounds read low 0.997 | locus YOR290C, strain snf2, active compounds read low 1 | locus YOR316C, strain cot1, active compounds read low 1.01 | locus YPL051W, strain arl3, active compounds read low 1.01 | [12] 1.03 | locus YPL078C, strain atp4, active compounds read low 1.01 | locus YPL106C, strain sse1, active compounds read low 1.04 | locus YPL240C, strain hsp82, active compounds read low 1.01 | locus YPL256C, strain CLN2, active compounds read low 1 | locus YPR119W, strain clb2, active compounds read low 0.994 | locus YPR141C, strain kar3, active compounds read low 1.02 | locus YPR163C, strain tif3, active compounds read low 1.01 | locus YPR167C, strain met16, active compounds read low 1 | strain wtn01, active compounds read low 0.989
